Reference: paper PMC5540273 (PLoS ONE, 2017)

What was measured:
Conditions in all cases: concentration: 1 μM, replicates: in singlicate; n = 1
[1] = system: DYRK1B
[2] = system: DYRK2
[3] = system: EGFR
[4] = system: EIF2AK1
[5] = system: EPHA1
[6] = system: EPHA2
[7] = system: EPHA3
[8] = system: EPHA4
[9] = system: EPHA5
[10] = system: EPHA6
[11] = system: EPHA7
[12] = system: EPHA8
[13] = system: EPHB1
[14] = system: EPHB2
[15] = system: EPHB3
[16] = system: EPHB4
[17] = system: EPHB6
[18] = system: ERBB2
[19] = system: ERBB3
[20] = system: ERBB4
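Further: KINOMEscan kinase panel screen.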

| SMILES | %Inh [1] [%] | %Inh [2] [%] | %Inh [3] [%] | %Inh [4] [%] | %Inh [5] [%] | %Inh [6] [%] | %Inh [7] [%] | %Inh [8] [%] | %Inh [9] [%] | %Inh [10] [%] | %Inh [11] [%] | %Inh [12] [%] | %Inh [13] [%] | %Inh [14] [%] | %Inh [15] [%] | %Inh [16] [%] | %Inh [17] [%] | %Inh [18] [%] | %Inh [19] [%] | %Inh [20] [%] |
| --- | --- | --- | --- | --- | --- | --- | --- | --- | --- | --- | --- | --- | --- | --- | --- | --- | --- | --- | --- | --- |
| Nc1ncnc2scc(-c3ccc(NC(=O)Cc4cc(F)ccc4F)cc3)c12.O=C(O)C(F)(F)F [SB-731254-M] | 0 | 0 | 80 | 95.2 | 13 | 100 | 21 | 24 | 0 | 0 | 4 | 0 | 0 | 15 | 0 | 5 | 98.8 | 39 | 0 | 53 |
| O=C(Nc1n[nH]c2nc(-c3cccc(O)c3)ccc12)C1CC1 [SB-711805] | 86 | 79 | 5 | 0 | 13 | 0 | 19 | 0 | 0 | 15 | 11 | 30 | 14 | 0 | 1 | 5 | 48 | 0 | 0 | 0 |
| NCCC(NC(=O)c1cc(Br)c(-c2ccnc3[nH]ccc23)s1)c1ccccc1.O=C(O)C(F)(F)F.O=C(O)C(F)(F)F (stereo not shown) [GSK1307810] | 70 | 57 | 19 | 0 | 10 | 1 | 35 | 0 | 0 | 0 | 3 | 11 | 4 | 0 | 0 | 0 | 27 | 39 | 19 | 21 |
| CN1CCN(Cc2ccc(NC(=O)Nc3ccc(N(C)c4ccnc(Nc5ccc(CS(C)(=O)=O)cc5)n4)cc3)cc2)CC1.Cl [GW827654] | 3 | 32 | 0 | 0 | 33 | 29 | 49 | 0 | 5 | 2 | 10 | 77 | 11 | 28 | 0 | 0 | 94.5 | 48 | 45 | 33 |
| CC(C)c1nc(-c2ccc(F)c(NS(=O)(=O)c3c(F)cccc3F)c2)c(-c2ccnc(Nc3ccc(N4CCOCC4)nc3)n2)s1 [GSK1804250] | 0 | 2 | 82 | 67 | 96.2 | 17 | 31 | 30 | 1 | 50 | 12 | 70 | 21 | 0 | 24 | 12 | 97.3 | 95.8 | 98.8 | 78 |
| Nc1ncc(-c2cn[nH]c2)c2scc(-c3ccc4c(c3)CCN4C(=O)Cc3ccccc3)c12 [GSK2593067] | 0 | 7 | 25 | 48 | 26 | 0 | 0 | 0 | 0 | 12 | 0 | 14 | 5 | 0 | 0 | 0 | 97.6 | 0 | 0 | 0 |
| CC(C)c1nc(-c2cccc(NS(=O)(=O)c3c(F)cccc3F)c2)c(-c2ccnc(Nc3ccc(N4CCOCC4)nc3)n2)s1.Cl [GSK1723980] | 0 | 18 | 99.1 | 66 | 97.7 | 0 | 18 | 27 | 0 | 77 | 0 | 93 | 24 | 0 | 0 | 0 | 97.4 | 86 | 97.8 | 95 |
| O=C(Nc1c(F)cccc1F)c1cc(C(=O)c2ccccc2F)c[nH]1 [GSK1326180] | 17 | 12 | 26 | 0 | 0 | 11 | 0 | 9 | 0 | 2 | 0 | 0 | 4 | 0 | 6 | 0 | 0 | 35 | 20 | 0 |
| O=C(O)C(F)(F)F.O=c1[nH]ccc2nc(N[C@@H]3CCNC3)nc(Nc3ccc4c(c3)S(=O)(=O)CC4)c12 [GSK2181306] | 81 | 52 | 33 | 4 | 12 | 7 | 93.9 | 16 | 0 | 16 | 27 | 24 | 9 | 0 | 5 | 8 | 19 | 8 | 0 | 0 |
| CCn1c(-c2nonc2N)nc2c(-c3ccccc3)ncc(OCCCN)c21.O=C(O)C(F)(F)F.O=C(O)C(F)(F)F [GSK260205] | 0 | 14 | 56 | 90.8 | 24 | 0 | 12 | 0 | 0 | 0 | 6 | 10 | 0 | 0 | 0 | 7 | 0 | 89 | 0 | 41 |
| O=C(O)C(F)(F)F.O=c1[nH]ccc2nc(N[C@@H]3CCNC3)nc(Nc3cc(Cl)cc(Cl)c3)c12 [GSK2188764] | 21 | 36 | 25 | 18 | 6 | 0 | 72 | 0 | 0 | 0 | 1 | 5 | 28 | 1 | 4 | 6 | 17 | 4 | 0 | 0 |
| c1ccc(Oc2ccc(Nc3ccnc4cc(-c5ccc(CN6CCCCC6)o5)ccc34)cc2)nc1 [GW567143] | 0 | 10 | 55 | 0 | 78 | 0 | 6 | 3 | 0 | 0 | 0 | 12 | 6 | 0 | 4 | 7 | 66 | 18 | 96 | 51 |
| COc1cccc(-c2nc(-c3ccccc3)[nH]c2-c2ccncc2)c1 [SB-610250] | 20 | 2 | 12 | 5 | 18 | 0 | 0 | 17 | 0 | 9 | 9 | 25 | 16 | 0 | 24 | 0 | 22 | 31 | 20 | 0 |
| CCOc1nccc(-c2c(-c3ccc(F)cc3)ncn2C2CCNCC2)n1 [SB-249175] | 50 | 6 | 9 | 45 | 10 | 0 | 13 | 4 | 0 | 7 | 0 | 0 | 0 | 11 | 0 | 0 | 14 | 5 | 36 | 30 |
| Fc1cc(Cl)ccc1Nc1ccnc2cc(-c3ccc(CN4CCOCC4)o3)ccc12 [GW560109] | 7 | 13 | 71 | 10 | 94.5 | 34 | 32 | 41 | 0 | 65 | 59 | 90.2 | 50 | 44 | 15 | 55 | 91.7 | 34 | 80 | 25 |
| CN(C)c1ncnc2nc[nH]c12 [SKF-31736] | 39 | 23 | 0 | 0 | 0 | 0 | 8 | 0 | 0 | 0 | 0 | 0 | 0 | 0 | 0 | 0 | 0 | 24 | 13 | 0 |
| COc1cccc(CC(=O)N2CCc3cc(-c4cn(C)c5ncnc(N)c45)ccc32)c1 [GSK2608899] | 22 | 22 | 23 | 87 | 0 | 0 | 19 | 4 | 5 | 10 | 10 | 11 | 24 | 14 | 7 | 0 | 64 | 0 | 0 | 0 |
| Cl.N#CCc1ccc(Nc2nccc(Nc3ccc(Oc4ccccc4)cc3)n2)cc1 [GW639905] | 0 | 8 | 33 | 5 | 1 | 9 | 0 | 0 | 0 | 0 | 0 | 0 | 0 | 6 | 0 | 0 | 46 | 23 | 96.3 | 53 |
| CS(=O)(=O)c1cccc(CNc2nc(Nc3ccc4c(c3)CCC(=O)N4)ncc2C(F)(F)F)c1 | 61 | 0 | 0 | 0 | 1 | 0 | 0 | 0 | 0 | 0 | 0 | 0 | 0 | 0 | 0 | 0 | 21 | 45 | 0 | 3 |
| COC(=O)Nc1nc2ccc(Oc3ccc(CC(=O)Nc4cc(C(F)(F)F)ccc4F)cc3)cc2[nH]1 [GW680903] | 8 | 0 | 30 | 3 | 12 | 54 | 100 | 21 | 0 | 34 | 9 | 64 | 32 | 26 | 9 | 20 | 22 | 30 | 12 | 7 |
